Data taken from PubChem BioAssay (NCATS).
Inconclusive results are not listed. Calls of active or inactive are those of the source. Calls follow the shape of the dose curve; as a rule, active = well fitted curve in the direction sought with a large enough effect in the signal ratio, with a control signal flat (not every such curve was filed as active); inconclusive = small, poorly fitted or top-dose-only effect, or effect the other way, or a change in a side signal; inactive = no such curve, though single readings can be large or run the other way; the % refers to the signal ratio.

target: Tyrosine-protein phosphatase non-receptor type substrate 1 (Homo sapiens) + Leukocyte surface antigen CD47 (Homo sapiens) (UniProt P78324+Q08722); test: CD47-SIRPalpha protein protein interaction - LANCE assay qHTS validation (AID 1347057); conditions: Recombinant CD47-His / biotin-SIRPalpha, TR-FRET ratio; series mostly up to 38.3 µM
Sequence (P78324 whole entry, looked up, the tested form may be a part): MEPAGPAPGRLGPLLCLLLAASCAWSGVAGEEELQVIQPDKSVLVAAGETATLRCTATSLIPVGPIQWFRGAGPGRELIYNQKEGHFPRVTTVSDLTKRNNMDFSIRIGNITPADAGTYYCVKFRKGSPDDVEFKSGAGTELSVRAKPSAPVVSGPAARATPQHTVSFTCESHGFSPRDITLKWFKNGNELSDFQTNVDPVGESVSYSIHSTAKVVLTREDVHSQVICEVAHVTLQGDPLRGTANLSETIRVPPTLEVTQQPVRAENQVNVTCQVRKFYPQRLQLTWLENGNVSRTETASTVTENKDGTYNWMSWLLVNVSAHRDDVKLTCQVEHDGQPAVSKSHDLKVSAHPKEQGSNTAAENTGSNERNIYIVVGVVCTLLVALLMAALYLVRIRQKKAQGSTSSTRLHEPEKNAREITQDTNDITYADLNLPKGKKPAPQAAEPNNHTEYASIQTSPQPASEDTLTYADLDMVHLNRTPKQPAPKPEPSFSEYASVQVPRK
Sequence (Q08722 whole entry, looked up, the tested form may be a part): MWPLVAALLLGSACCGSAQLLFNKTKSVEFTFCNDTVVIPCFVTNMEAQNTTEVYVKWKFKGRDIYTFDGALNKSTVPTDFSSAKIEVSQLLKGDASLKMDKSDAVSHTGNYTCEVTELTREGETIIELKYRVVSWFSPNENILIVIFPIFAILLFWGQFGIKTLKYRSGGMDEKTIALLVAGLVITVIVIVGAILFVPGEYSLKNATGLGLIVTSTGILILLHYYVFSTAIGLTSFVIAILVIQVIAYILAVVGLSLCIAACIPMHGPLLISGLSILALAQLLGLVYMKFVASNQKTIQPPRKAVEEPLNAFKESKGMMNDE
Description: SIRPalpha is a myeloid cell expressed immunomodulatory receptor that binds the tumor expressed immune checkpoint CD47. Therapeutic disruption of this interaction leads to immune-mediated tumor rejection. This assay was used to quantitate CD47-SIRPalpha binding biochemically and evaluate chemical libraries for novel CD47-SIRPalpha inhibitors. To recapitulate the biological interaction of CD47 and SIRPalpha, we designed expression constructs to produce their recombinant, soluble, extracellular interaction domains. CD47 was produced with an N-terminal 6His tag. SIRPalpha was produced with an N-terminal Avi-Tag for site-specific biotin incorporation. The CD47-SIRPalpha interaction was measured by TR-FRET using affinity tag linked reagents (anti-6His-Eu donor and streptavidin-APC acceptor). SIRPalpha without biotin incorporation was used as a positive control inhibitor.
PROTOCOL TABLE (as described by Miller, T. et al. 2019)
SEQUENCE No. (e.g., 1, 2, 3, etc.); […] (e.g., Cells, Incubation, Reagent, etc.); VALUE and DESCRIPTION.
1a. Reagent. 3 uL CD47-His (12.5 nM) and Anti-His Eu Donor reagent (3 nM) added to respective wells in Assay buffer; white/solid bottom high base, med bind 1536-well plates (Greiner 789075)
1b. Reagent. 2 uL Assay buffer negative control for background fluorescence
2. Reagent. 23 nL library compounds (7-pt, 1:4 intraplate titration series) or DMSO control transferred by Pin Tool
3. Centrifuge. Centrifuge plate for 30 s at 1000 RPM
4. Incubation.#Incubate reagents at room temperature for 30 min, protected from light
5. Reagent. 2 uL SIRPalpha-biotin (100 nM) in Assay buffer
6. Incubation.#Incubate reagents at room temperature for 30 min, protected from light
7. Reagent. 1 uL SAV-APC (26 nM) acceptor reagent added to respective wells
8. Centrifuge. Centrifuge plate for 30 s at 1000 RPM
9. Incubation. Incubate reagents at room temperature for 30 min, protected from light
10. Detector. Measure Top TR-FRET on EnVision (Eu/APC filter set); calculate ratio Ch1/Ch2
1. Assay buffer composition.#Phosphate buffered saline (PBS; 10 mM Phosphate, 137 mM NaCl, and 2.7 mM KCl; pH 7.4), 0.05% IGEPAL CA-630
2. 23nL of […] library compounds (7 plates) or DMSO vehicle control transferred to 9 Greiner white/solid bottom high base, TC plates in 7 interplate 1:5 titrations (see Yasgar, A. et al. 2008) with Pintool. Two of the 9 plates are DMSO-only in compound field at beginning and end of compound library-treated plates.
10. Detector settings#Mirror = LANCE/DELFIA Dual Enh; Ex. Filter = UV2[TRF] 320; Em. Filter = APC 665; 2nd Em. Filter = Europium 615; Measurement h = 6.5; Ex. light (%) = 100; Delay = 60 us; Window t = 100 us; No. Seq. windows = 1; Time between flashes = 2000us; No. of flashes = 100; No. of flashes for 2nd detector = 100; Calculation: "Ratio Ch1/Ch2"

Row | SMILES | outcome
1 | Cc1cccc(C)c1NC(=O)CN1CCCC1=O | inactive
2 | CCCN1CCC[C@@H]2Cc3nc(N)ncc3C[C@H]21 | inactive
3 | NN=C(N)N | inactive
4 | C[C@@H]1O[C@@H](O[C@H]2C[C@@H](O)[C@]3(CO)[C@H]4[C@H](O)C[C@]5(C)[C@@H](C6=CC(=O)OC6)CC[C@]5(O)[C@@H]4CC[C@]3(O)C2)[C@H](O)[C@H](O)[C@H]1O | inactive
5 | c1ccc(C2CC2)c(OCC2=NCCN2)c1 | inactive
6 | O=c1[nH]c2ccccc2n1CCCN1CCC(n2c(=O)[nH]c3cc(Cl)ccc32)CC1 | inactive
7 | Fc1ccc(C(OCCN2CCN(CCCc3ccccc3)CC2)c2ccc(F)cc2)cc1 | inactive
8 | CNCC(O)c1ccc(O)cc1 (stereo unspecified) | inactive
9 | CC(=O)[C@H]1CC[C@H]2[C@@H]3CC[C@H]4C[C@H](O)CC[C@]4(C)[C@H]3C(=O)C[C@]12C | inactive
10 | C=C(C)[C@H]1Cc2c(ccc3c2O[C@@H]2COc4cc(OC)c(OC)cc4[C@@H]2C3=O)O1 | inactive
11 | CCCN1CCC[C@@H]2Cc3[nH]ncc3C[C@H]21 | inactive
12 | CC(C)=CCOc1c2occc2cc2ccc(=O)oc12 | inactive
13 | c1ccc2c(c1)OCC(C1=NCCN1)O2 (stereo unspecified) | inactive
14 | CN1C[C@H](CNC(=O)OCc2ccccc2)C[C@@H]2c3cccc4c3c(cn4C)C[C@H]21 | inactive
15 | CCC1(C2=NCCN2)Cc2ccccc2O1 (stereo unspecified) | inactive
16 | O=c1[nH]c2ccccc2n1C1CCN(CCCC(c2ccc(F)cc2)c2ccc(F)cc2)CC1 | inactive

Row | SMILES | outcome
17 | N#CC(C#N)=Cc1ccc(O)c(O)c1 | inactive
18 | Cn1c(CCCC(=O)O)nc2cc(N(CCCl)CCCl)ccc21 | inactive
19 | Cc1ccc(S(=O)(=O)N[C@@H](CCCCN)C(=O)CCl)cc1 | inactive
20 | CC(O)(CS(=O)(=O)c1ccc(F)cc1)C(=O)Nc1ccc(C#N)c(C(F)(F)F)c1 (stereo unspecified) | inactive
21 | Cc1cccc(C)c1NC1=NCCCS1 | inactive
22 | COC[C@H]1OC(=O)c2coc3c2[C@@]1(C)C1=C(C3=O)C2CCC(=O)[C@@]2(C)C[C@H]1OC(C)=O (stereo partly specified) | inactive
23 | Nc1ccncc1 | inactive
24 | NCC(CC(=O)O)c1ccc(Cl)cc1 (stereo unspecified) | inactive
25 | NCC1(CC(=O)O)CCCCC1 | inactive
26 | O=C1NCN(c2ccccc2)C12CCN(CC1COc3ccccc3O1)CC2 (stereo unspecified) | inactive
27 | CC(=O)[C@H]1CC[C@H]2[C@@H]3CC[C@H]4C[C@](C)(O)CC[C@]4(C)[C@H]3CC[C@]12C | inactive
28 | COc1ccccc1N1CCNCC1 | inactive
29 | CC(CCc1ccccc1)NC(C)C(O)c1ccc(O)cc1 (stereo unspecified) | inactive
30 | Cc1ncc(CNC(=O)N(CCCl)N=O)c(N)n1 | inactive
31 | NCC(O)c1ccc(O)cc1 (stereo unspecified) | inactive
